IL1B secr inh: inflammasome signaling inhibition, IL-1 beta readout | AID 743279 | THP-1 LPS/ATP IL-1B secretion, AlphaLISA, 16 h; stronger effect = lower value | actives 4.7% (n = 360,000) | activity change, % at 57.5 µM; in the data active = activity change below about -50%; inconclusive = mostly about -30% to -49%; also: % is scaled to controls: 0 for no effect and ±100 for the full control effect
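THP-1 cells pretreated 1 hr with compounds (up to 57.5 uM final), then stimulated with LPS (250 ng/mL final) plus ATP (1.25 mM final); secreted IL-1B measured by AlphaLISA after 16 hr, decreased signal indicating inhibition.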
D3 antag: blocks the human D3 dopamine receptor. P35462. D3R cells, DiscoveRx beta-arrestin luminescence, antagonist mode; stronger effect = lower value. max response, negative = inhibition, %. actives 2.5% (n = 360,000). AID 652054; in the data active = max response below about -50%; inconclusive = no clear call, values can overlap the other calls; also: % is scaled to controls: 0 for no effect and ±100 for the full control effect
Target sequence (P35462 whole entry, looked up): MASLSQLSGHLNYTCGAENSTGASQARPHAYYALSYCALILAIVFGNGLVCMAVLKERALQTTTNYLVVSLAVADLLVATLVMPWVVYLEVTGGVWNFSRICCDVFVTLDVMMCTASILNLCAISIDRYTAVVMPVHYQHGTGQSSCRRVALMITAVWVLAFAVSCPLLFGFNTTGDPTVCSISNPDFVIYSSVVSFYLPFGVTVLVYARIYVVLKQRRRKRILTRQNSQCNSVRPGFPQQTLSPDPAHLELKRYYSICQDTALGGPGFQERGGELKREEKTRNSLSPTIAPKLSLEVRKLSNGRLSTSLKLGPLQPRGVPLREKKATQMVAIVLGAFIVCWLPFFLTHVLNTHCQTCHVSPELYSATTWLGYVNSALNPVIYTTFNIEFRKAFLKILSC
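Cells expressing the human receptor were seeded at 1500 cells/well, incubated overnight at 37 degrees C in 5% CO2, then exposed to library compounds with dopamine controls for 90 minutes at 37 degrees C before luminescent detection.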
TDP1 cell CPT: growth inhibition of DT40 Tdp1-/-;hTDP1 cells with camptothecin (screen for TDP1 inhibitors); chicken DT40 Tdp1-/-;hTDP1 cells + 20 nM CPT, ATP luminescence, 48 h; Potency, µM (titrated, usually from 46.2 µM), without a hit: at the highest dose activity change, negative = growth inhibition, usual class: inhibitors; actives 12% (n = 420,000); also: potency is read from the fitted curve at half-maximal effect; % is scaled to controls: 0 for no effect and ±100 for the full control effect; nearly all actives have a fitted effect of over 55% in size
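Chicken DT40 Tdp1-/- cells stably complemented with human TDP1 were seeded at 400 cells/well in medium containing 20 nM camptothecin, exposed to pin-transferred compounds, and grown at 37 °C for at least 48 hr. Viability was read as ATP luminescence.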
TDP1 cell noCPT: qHTS for Inhibitors of human tyrosyl-DNA phosphodiesterase 1 (TDP1): qHTS in cells in absence of CPT; DT40 Tdp1-/- hTDP1 cells, no CPT, ATP luminescence, 48 h; Potency, µM (titrated, usually from 46.2 µM), for inactives: at the highest dose activity change, negative = growth inhibition, usual class: inhibitors; actives 15% (n = 420,000); AID 686978, 2013; also: potency is read from the fitted curve at half-maximal effect; % is scaled to controls: 0 for no effect and ±100 for the full control effect; nearly all actives have a fitted effect of over 55% in size
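DT40 Tdp1-/-;hTDP1 cells, no CPT (DMSO vehicle only), 400 cells/well; compounds pin-transferred; ≥48 hr, 37 °C; CellTiter-Glo 30 min RT dark, luminescence read.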
DRD3 agonist: activates the human D3 dopamine receptor; P35462; D3R DiscoveRx beta-arrestin cells, luminescence, 90 min; max activation, %; actives 0.58% (n = 410,000); AID 652048; in the data active = max activation above about 30%; also: 0% is about no effect
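Agonist mode: compounds and dopamine controls were applied to plated cells for 90 min at 37 degrees C after an overnight attachment at 1500 cells/well. Luminescent read-out followed 30 - 60 minutes at room temperature with DiscoveRx detection reagent.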
ClpP mod: qHTS Assay for Activators of ClpP; ATP-dependent Clp protease proteolytic subunit (Bacillus subtilis (strain 168)), P80244; purified B. subtilis ClpP, FRET peptide cleavage, 20 min; Potency, µM (top dose mostly 57.5 µM), inactives show at the highest dose activity change, negative = active; actives 1.9% (n = 340,000); AID 651965, 2013; active = well fitted falling curve with a large enough effect; inconclusive = small, poorly fitted or top-dose-only effect; inactive = no such curve, though single readings can be large or run the other way; also: potency is read from the fitted curve at half-maximal effect; the source files actives as falling curves though it sought activators and does not explain the sign; nearly all actives have a fitted effect of over 65% in size
Target sequence (P80244 whole entry, looked up): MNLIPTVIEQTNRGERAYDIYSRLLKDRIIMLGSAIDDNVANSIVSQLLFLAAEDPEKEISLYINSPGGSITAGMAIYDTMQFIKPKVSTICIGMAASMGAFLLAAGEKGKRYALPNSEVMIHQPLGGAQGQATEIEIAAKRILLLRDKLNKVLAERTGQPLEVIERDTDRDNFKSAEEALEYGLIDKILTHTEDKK
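ClpP 10 microg/mL final, pH 8 Tris/KCl buffer with BSA, glycerol, Tween-20; compound pinned in; FRET-FV substrate; RT 20 min; Ex320/Em430; ΔFRET vs ADEP 5.8 microM, DMSO, no enzyme.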
Active calls of the source: *; i = inactive; u = inconclusive; x = not tested or not shown; [ ] = remark or other dose. A selection: hits, their analogues and other compounds. The true share with any hit is near 21%. Unless noted, calls follow the shape of the dose curve; as a rule, active = well fitted inhibition curve with a large enough effect; inconclusive = small, poorly fitted or top-dose-only effect; inactive = flat fitted curve, though single readings scatter.

SMILES	IL1B secr inh	D3 antag	TDP1 cell CPT	TDP1 cell noCPT	DRD3 agonist	ClpP mod
COC(=O)CCNC(=O)N1CCN(c2nnc(C)c3c(C)n(-c4ccccc4)nc23)CC1	x	x	-2%	-14%	-12	4%
N#Cc1cccc(NC(=O)C2CCN(S(=O)(=O)c3ccc4c(c3)CCCN4C(=O)C3CCC3)CC2)c1	x	x	u	u	4	-1%
CCC(=O)c1ccc(OCC(=O)Nc2ccccc2C(=O)N2CCCCC2)cc1	-62*	1	u	16µM*	0	x
O=[N+]([O-])c1ccc(N/N=C\c2cccnc2)nc1	23	12	0%	-15%	2	0%
Cc1cc(C)c2[nH]c(C(=O)N3CCC(n4nccc4NC(=O)C4CC4)CC3)c(C)c2c1	4	1	-4%	u	-2	-1%
Cc1nc2ccccc2c2oc(C(=O)Nc3ccc(C(C)C)cc3)cc12	-2	51	u	21µM*	1	-16%
O=C(CC[C@H]1O[C@@H](n2cnc3c(NC(=O)c4ccccc4)ncnc32)[C@H](O)[C@@H]1O)NCCCN1CCOCC1	0	-8	-9%	-10%	7	0%
Nc1ncnc2c1ncn2[C@@H]1O[C@H](CNCc2cccc(C#Cc3ccccc3)c2)[C@@H](O)[C@H]1O	-4	2	15µM*	u	1	-4%
COc1ccc(-c2ccc(C(=O)NCC3Cc4cccc(-c5nc(C)cnc5C)c4O3)o2)cc1 (stereo not drawn)	x	x	-2%[9.04 µM]	u	x	x
O=C(c1cccs1)N1CCN(S(=O)(=O)c2ccccc2)CC1	15	4	-15%	1%	3	-8%
CCOC(=O)C1CCCN(Cc2cccc(Cl)c2)C1 (stereo not drawn)	11	-61*	-1%	-6%	-57	-4%
O=C(Cc1ccccc1)Nc1nc2ccc(Cl)cc2c2nc(-c3ccco3)nn12	x	x	-5%	-27%	x	x
Cc1ccc(CNC(=O)C(C)n2nc(C)c3sc4ccccc4c3c2=O)cc1 (stereo not drawn)	x	x	u	u	-15	-13%
Cc1ccc(S(=O)(=O)Nc2ccnc3ccccc23)cc1	-8	-8	u	21µM*	-10	-2%
COc1ccc(/C=N/Nc2nc(C)cc(-c3ccccc3)n2)c(OC)c1	23	-4	13%	21µM*	2	-5%
Cc1ccc(C(=O)N/N=C/c2c(O)ccc3ccccc23)cn1	95	-2	3.3µM*	2.9µM*	1	3%
Cc1cc(NC(=O)CCN2C(=O)c3ccccc3C2=O)no1	-4	-6	-9%	-8%	2	0%
Cc1oc(-c2cccs2)nc1CN1CCC(c2ccccc2)CC1	1	-91*	-18%	3%	-27	-17%
Cc1cccc(N(Cc2ccccc2)C(=O)c2ccc(C)c(S(=O)(=O)N3CCOCC3)c2)c1	0	14	16µM*	13µM*	7	2%
CCc1ccc2nc(Nc3nc(COC)cc(=O)[nH]3)nc(C)c2c1	u	11	9.2µM*	23µM*	6	-2%
Cc1nnc(N/N=C/c2cccc(OCc3ccc(Cl)c(Cl)c3)c2)n1N	-84*	-17	u	u	-7	-15%
Cc1ccc(C(=O)NCC(=O)Nc2ncccc2C)s1	21	1	19%	-6%	4	x
CC1=NN(c2ccccc2)C(=O)C1(C)[N+](=O)[O-] (stereo not drawn)	2	33	-6%	-34%	-6	u
Cc1ccc(S(=O)(=O)N2CCN(c3cc(-c4cccs4)nc4ccccc34)CC2)cc1	x	x	-2%	-1%	x	4%
O=c1c2c(nc3c(-c4ccc(Cl)cc4)c[nH]n13)CCC2	53	2	2.3µM*	4.6µM*	0	x
SMILES	IL1B secr inh	D3 antag	TDP1 cell CPT	TDP1 cell noCPT	DRD3 agonist	ClpP mod
COC(=O)Cc1c(C)c2ccc(OCC(=O)N3CCC(C)CC3)c(C)c2oc1=O	i	10	13µM*	15µM*	4	-15%
Cc1ccc(C(C)C)c(OCCCN2CCc3ccccc3C2)c1	26	-85*	u	u	-20	2%
CN1CCN(S(=O)(=O)c2ccc(N3CCN(S(=O)(=O)/C=C/c4ccccc4)CC3)nc2)CC1	-8	9	18µM*	u	2	1%
O=C(CSc1nc2ccccc2nc1N1CCCCC1)N1CCN(c2ccccc2)CC1	-21	0	21µM*	u	-2	-23%
O=[N+]([O-])c1cc(CN2CCN(c3ccccc3)CC2)c(O)c2ncccc12	89	-109*	2.1µM*	4.1µM*	-43	x
COC(=O)N/N=C/c1cccc(OCCSc2ccc(Cl)cc2)c1	-22	24	u	u	20	1%
Cc1ccc(Cn2c(=O)n(CCc3ccccc3)c(=O)c3c(C)c(C)sc32)cc1	x	x	-13%	u	0	-2%
NC(=O)C1CCCN(C(=O)c2ccc(-c3cccc(Cl)c3Cl)o2)C1 (stereo not drawn)	-23	3	-6%	u	3	x
C=CCn1c(C)nnc1SCC(=O)Nc1oc(C)c2c(C)n[nH]c(=O)c12	5	7	6%	11%	-1	-7%
O=C(NCc1ccccc1)NC1CCS(=O)(=O)C1 (stereo not drawn)	15	5	40%	-8%	-7	x
CCc1ccc(NC(=O)CCn2c(-c3ccc(OC)cc3)cc(C(C)=O)c2C)cc1	x	x	16µM*	16µM*	1	-4%
CS(=O)(=O)N1CCC[C@@]2(CCN(Cc3ccc(C#N)cc3)C2)C1	x	x	5%	-8%	x	x
COc1ccc(NC(=O)Nc2ccc3c(c2)C(=O)N([C@H](C)CO)C[C@@H](C)[C@@H](CN(C)C(=O)C2CCCCC2)OCCCC[C@H](C)O3)cc1	-24	-17	u	23µM*	-4	-2%
CC1CCN(C(=O)C2CCN(c3ncnc4c3nc3n4CCCCC3)CC2)CC1	8	26	u	23µM*	2	-2%
COCCN(C(=O)CCl)C(C(=O)NC1CCCCC1)c1ccccc1C (stereo not drawn)	-101*	u	2.9µM*	2.1µM*	-13	-2%
COc1cc(OC)cc(C(=O)NCc2ccc3c(c2)OCO3)c1	10	-11	9%	3%	-3	-10%
CCOC(=O)c1ccc(NC(=O)c2cc3c(=O)n(C)c4ccccc4c3n2C)cc1	x	x	25%	0%	8	-5%
O=C1NC(Cc2c[nH]c3ccccc23)C(=O)N1Cc1ccc(CN2C(=O)NC(Cc3c[nH]c4ccccc34)C2=O)cc1 (stereo not drawn)	-14	12	u	23µM*	12	-5%
COC(=O)[C@]12CCCCC=C1N(Cc1ccc(Cl)cc1Cl)C(=O)[C@H](CC(=O)NCC1CCCCC1)C2	0	0	u	18µM*	-3	-3%
